In PubChem BioAssay AID588342 (National Center for Advancing Translational Sciences (NCATS), 2011):
Screen size: about 360,000 compounds; about 25,000 (6.9%) were called active. About 9% were inconclusive and are not listed. What follows is part of a selection rich in actives, with near analogues and random picks from the rest. Unmarked numbers belong to inactive results. Calls come from the whole dose curve; as a rule, active = well fitted inhibition curve with a large enough effect; inconclusive = small, poorly fitted or top-dose-only effect; inactive = flat fitted curve, though single readings scatter.

biological target: Luciferin 4-monooxygenase (Photinus pyralis) (UniProt P08659); experiment: qHTS profiling assay for firefly luciferase inhibitor/activator using purifed enzyme and Km concentrations of substrates (counterscreen for miR-21 project); conditions: purified FLuc, luminescence inhibition; series mostly up to 57.5 µM; activity change, negative = inhibition: at the top concentration; note: nearly all actives have a fitted effect of over 55% in size;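 for activity change, negative = inhibition: plate controls were vehicle for no effect and reference inhibitor for full effect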
Sequence (P08659 whole entry, looked up): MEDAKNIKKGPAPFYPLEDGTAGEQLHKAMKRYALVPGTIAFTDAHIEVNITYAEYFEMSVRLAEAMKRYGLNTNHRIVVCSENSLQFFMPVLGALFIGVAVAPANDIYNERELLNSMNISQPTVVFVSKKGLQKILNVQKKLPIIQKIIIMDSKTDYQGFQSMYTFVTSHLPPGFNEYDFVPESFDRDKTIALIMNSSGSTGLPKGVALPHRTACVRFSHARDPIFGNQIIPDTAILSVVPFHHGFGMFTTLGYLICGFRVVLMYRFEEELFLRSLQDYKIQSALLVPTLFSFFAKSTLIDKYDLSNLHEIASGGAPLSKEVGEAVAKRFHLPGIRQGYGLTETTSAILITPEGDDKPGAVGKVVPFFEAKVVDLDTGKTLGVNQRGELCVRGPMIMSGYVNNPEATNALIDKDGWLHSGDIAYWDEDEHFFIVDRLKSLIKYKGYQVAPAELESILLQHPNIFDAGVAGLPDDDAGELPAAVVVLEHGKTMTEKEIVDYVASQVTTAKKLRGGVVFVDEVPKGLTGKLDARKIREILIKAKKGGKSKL
How it was run: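 Biochemical qHTS of compounds, final roughly 60 µM downward over six points, against 10 nM purified firefly luciferase using Km concentrations of substrates (10 uM D-luciferin, 10 uM ATP) in Tris acetate pH 7.5 buffer; luminescence output.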
Potency is the fitted concentration of half-maximal effect.

| SMILES | activity change, negative = inhibition [%] | Potency |
| --- | --- | --- |
| CCOc1ccc(S(=O)(=O)c2cn(Cc3ccccc3)c3ccc(OCC)cc3c2=O)cc1 | 0.46 | – |
| O=C(CCS(=O)(=O)c1ccc2c(c1)NC(=O)CO2)Nc1cccc(C(F)(F)F)c1 | -2.12 | – |
| O=C(N/N=C/c1ccco1)c1csc2c1CCCC2 | – | 15.1 µM (active) |
| Cc1ccc(OCCSc2nc3ccc(NC(=O)COc4ccc(C)cc4)cc3s2)cc1 | 1.87 | – |
| COC(=O)c1ccc(Sc2ccc(F)cc2)c(N)c1 | – | 21.3 µM (active) |
| COc1cc(OC)c(NC(=O)c2nc(-c3ccncc3)no2)cc1Cl | -1.54 | – |
| CN1CCc2c(sc3c2c(NCc2ccco2)nc2nnnn23)C1 | 7.24 | – |
| Cc1cc(NC(=O)c2cnn3cccnc23)n(-c2ccccc2)n1 | 3.79 | – |
| COc1cccc(C2=CC(=O)C[C@H](c3ccc(OC)c(OC)c3)C2)c1 | -2.01 | – |
| OCc1cnc(SCc2ccc(F)cc2)n1Cc1ccc(F)cc1 | -8.03 | – |
| O=C(NNC(=S)Nc1ccc(Br)cc1Cl)c1ccco1 | – | 16.9 µM (active) |
| Cc1ccsc1CN(C(=O)c1oc2ccc(Br)cc2c1C)C1CCS(=O)(=O)C1 (configuration not stated) | 0.561 | – |
| CC(=O)N/C(=C/c1ccc(Cl)cc1)C(=O)NCCc1c[nH]c2ccccc12 | -0.391 | – |
| CC(C)(CNC(=O)CNC(=O)C1CCCCC1)N1CCOCC1 | -0.324 | – |
| CCCn1c(C)cc(/C=C(\C#N)C(=O)OCC(=O)N(C)c2c(N)n(Cc3ccccc3)c(=O)[nH]c2=O)c1C | – | 10.7 µM (active) |
| CN(Cc1ccccc1)c1nc2c(c(=O)[nH]c(=O)n2C)n1CCSc1nc2ccccc2[nH]1 | -0.398 | – |
| COc1ccc(-c2nnc3ccc(SCc4ccccc4)nn23)cc1 | 5.99 | – |
| CS(=O)(=O)c1ccc(-c2nnc(NC(=O)c3ccc4c(c3)OCCO4)o2)cc1 | -2.9 | – |
| CCOc1ccc(NC(=O)CN(C)C(=O)CCSc2ccc(F)cc2)cc1OCC | 3.51 | – |
| COc1ccc(CNC(=O)/C(C#N)=C/c2cccc(OC)c2OC)cc1 | -12.6 | – |
| COc1ccccc1N1CCN(C(=O)C2Cc3ccccc3CN2C(=O)c2ccco2)CC1 (configuration not stated) | 3.04 | – |
| CCc1nn(CC(=O)Nc2cccc(C)c2C)c(=O)c2cc3sccc3n12 | -8.3 | – |
| COc1ccccc1N1CCN(C(=O)C2CCN(S(=O)(=O)c3c(C)noc3/C=C/c3ccc(C)cc3)CC2)CC1 | -0.999 | – |
| CCOC(=O)c1c(C)[nH]c(CCC(=O)Nc2ccc(OC)c(OC)c2)c1C | -6.27 | – |
| COc1ccc([N+](=O)[O-])cc1NC(=O)c1ccc(N(Cc2ccccc2C)S(C)(=O)=O)cc1 | -1.17 | – |
| CN1CCN(/N=C2/C(=O)Nc3ccc([N+](=O)[O-])cc32)CC1 | 3.69 | – |

| SMILES | activity change, negative = inhibition [%] | Potency |
| --- | --- | --- |
| C=Cc1ccc(Cn2c(C(=O)O)c(CNC3CCCC3)c3ccc(C)cc32)cc1 | -3.1 | – |
| CCc1cccc(C)c1NS(=O)(=O)c1ccc(-c2cc(C)no2)s1 | -0.558 | – |
| CCCCC(CC)C(=O)Nc1ccc(Cl)cn1 (configuration not stated) | -1.5 | – |
| C=CCn1c(SCc2c(C(=O)OC)sc(N)c2C(=O)OC)nnc1-c1ccc(Cl)cc1 | 0.526 | – |
| Cc1c(C(=O)OCC(=O)N2CCCC2=O)oc2ccccc12 | – | 16.9 µM (active) |
| Cc1cc(C)cc(-n2c(SCC(=O)NCC3CCCO3)nc3c([nH]c4ccccc43)c2=O)c1 (configuration not stated) | -0.071 | – |
| CCCCCn1c(=O)[nH]c2cc(C(=O)Nc3ccc(F)cc3)ccc2c1=O | -1.87 | – |
| CC1CN/C(=C\C(=O)c2ccc(Br)cc2)C(=O)N1 (configuration not stated) | – | 1.9 µM (active) |
| O=C(NC1CC(=O)N(c2ccc(F)cc2)C1)c1cccs1 (configuration not stated) | -0.832 | – |
| CC(=O)Oc1ccc(C(=O)Nc2nccs2)cc1 | – | 10.7 µM (active) |
| CCOC(=O)Cc1ccc(NC(=O)Nc2c[nH]c(=O)[nH]c2=O)cc1 | -6.71 | – |
| COC(=O)c1cccnc1NC(=S)NC(C)C | -19 | – |
| CC(C)Nc1ccc(-n2nc3ccccc3[n+]2[O-])cc1 | – | 1.9 µM (active) |
| O=C(CSCc1cnn(-c2ccccc2)c1-n1cccc1)NCc1ccc(Cl)cc1 | -4.45 | – |
| O=C(O)c1ccc(N/N=C/c2ccc3ncccc3c2)cc1 | – | 0.675 µM (active) |
| CCN(CC)S(=O)(=O)c1ccc2c(c1)N(CC(=O)NCc1ccccc1)C(=O)CS2 | -0.306 | – |
| Cn1ncc(Br)c1C(=O)NCc1cccs1 | -1.21 | – |
| O=C(CSc1nnc(-c2ccncc2)n1-c1ccc(Cl)cc1)Nc1ccc(C(=O)O)cc1 | -4.75 | – |
| Cc1ccc(C)c(Cn2c(CCCNC(=O)C3CCCCC3)nc3ccccc32)c1 | 5.68 | – |
| Fc1cccc(-n2ncc3c2ncn2nc(-c4ccccc4Cl)nc32)c1 | -1.28 | – |
| O=C1CCN(C(=S)NCCc2ccccc2)CC1 | 0.463 | – |
| CN(C(=O)CSc1nc2ccc(NC(=O)COc3ccccc3)cc2s1)c1ccccc1 | -14.5 | – |
| O=C(CN1CCSc2ccccc21)N1CCN(c2ccccc2)CC1 | -5.65 | – |
| COc1ccc(C=C(C#N)C#N)c(CSc2ccccn2)c1 | 2.03 | – |
| O=C(c1cc(-c2ccc(O)cc2)on1)N1CCCc2ccccc21 | – | 16.9 µM (active) |
| CCOC(=O)N1CCN(Cc2nc3cc(NC(C)=O)ccc3n2C)CC1 | 2.23 | – |

| SMILES | activity change, negative = inhibition [%] | Potency |
| --- | --- | --- |
| Cn1cc([N+](=O)[O-])c(C(=O)Nc2ccc3c(c2)OCCO3)n1 | – | 16.9 µM (active) |
| Cc1ccc(OCCOc2cccc(/C=N/NC(N)=O)c2)cc1 | -15.1 | – |
| CC(=O)NC(CC(=O)Nc1nc(-c2ccccc2)c(C(C)=O)s1)c1ccccc1 (configuration not stated) | 3.71 | – |
| Fc1ccccc1/C=C1\CCCC2=C1Nc1ncnn1C2c1ccccc1F (configuration not stated) | 2.39 | – |
| O=C(Nc1cccc2cccnc12)c1cccc(Cl)c1 | – | 15.1 µM (active) |
| CCOc1ccccc1C(=O)NCC(c1ccc(N(C)C)cc1)N1CCCC1 (configuration not stated) | 5.38 | – |
| Cc1ccc(NC(=O)c2csc3c2CCCC3)cc1 | – | 4.26 µM (active) |
| Cc1ccc2cccc(NC(=O)c3cccc4ccccc34)c2n1 | -2.45 | – |
| C/C(N)=C(/C#N)C(=O)COC(=O)CNS(=O)(=O)c1ccc(C)cc1 | 2.08 | – |
| CCOc1ccc(C(=O)N2CCN(CCc3ccccn3)CC2)cc1 | 3.42 | – |
| Cc1nc(Nc2ccccc2F)c2nnn(Cc3ccccc3Cl)c2n1 | -4.09 | – |
| Cc1c(CCNC(=O)c2ccc(C(F)(F)F)cc2)sc2nc(-c3ccc(F)cc3)nn12 | -0.0826 | – |
| COc1ccc2c(c1OC)C(=O)N(c1ncn[nH]1)C2 | 1.33 | – |
| O=C(NCc1cccnc1)C(=O)NCC(c1cccnc1)N1CCN(c2ccccc2)CC1 (configuration not stated) | 5.36 | – |
| Cc1ccc(C(=O)/C=C/Nc2ccc(S(=O)(=O)Nc3onc(C)c3C)cc2)cc1 | – | 15.1 µM (active) |
| CC(=O)Nc1ccc(S(=O)(=O)Nc2cccc(NC(=O)C(C)(C)C)c2)cc1 | 0.526 | – |
| Nc1nnc(SCC(=O)NCC(=O)Nc2ccc(F)c(F)c2F)s1 | -0.673 | – |
| O=C(Nc1ccncc1)c1ccc([N+](=O)[O-])cc1Cl | -8.87 | – |
| Cc1cc(NS(=O)(=O)c2ccc3oc(=O)c4ncn(C)c4c3c2)ccc1Br | -16.5 | – |
| Cc1ccc(-c2onc(C)c2C)cc1S(=O)(=O)Nc1ccccn1 | -14.3 | – |
| CCOc1ccc(NS(=O)(=O)c2ccc(Cl)c(C(=O)N(C)Cc3cccnc3)c2)cc1 | 4.21 | – |
| Cc1ccc(CNC(=O)c2c(O)nc3c(C)cccn3c2=O)cc1 | -7.24 | – |
| CCn1cc(C(=O)NCCc2ccccc2)c(=O)c2cc(S(=O)(=O)N3CCCCCC3)ccc21 | -6.86 | – |
| CS(=O)(=O)N1CCN(C(=O)c2cc3ccccc3oc2=O)CC1 | -0.589 | – |
| CCOc1ccc(C(=O)Nc2ccc3nc4c(c(Nc5ccccc5OC)c3c2)CCCC4)cc1 | -11.2 | – |
| CN(C)c1ccc(C(CNS(=O)(=O)c2cc(F)ccc2F)N2CCOCC2)cc1 (configuration not stated) | -1.51 | – |

| SMILES | activity change, negative = inhibition [%] | Potency |
| --- | --- | --- |
| CCn1c(CN2CCC(C)CC2)nc2cc(NC(=O)c3ccccc3[N+](=O)[O-])ccc21 | 5.45 | – |
| S=C(NNC(=S)NC1CC2C=CC1C2)NC1CC2C=CC1C2 (configuration not stated) | 0.443 | – |
| CCOc1ccc2c(c1)cc(CN(C(=O)CC)C1CCCCC1)c1nnnn12 | 1.41 | – |
| Cc1ccc(-n2c(CNc3ccc(F)cc3)nnc2SCC(=O)N2CCOCC2)cc1 | 5.25 | – |
| Cc1cccc[n+]1CC(=O)c1ccccc1 | -0.244 | – |
| CSc1nc2ccc(NC(=O)c3c(F)cccc3F)cc2s1 | – | 19 µM (active) |
| CCCOc1ccc(-c2nc(N)n[nH]2)cc1 | – | 13.5 µM (active) |
| CCOCCCNC(=O)c1cc2c(=O)n3ccccc3nc2s1 | -15 | – |
| COc1ccccc1OCCNc1cc(N2CCOCC2)ccc1[N+](=O)[O-] | – | 15.1 µM (active) |
| CCOc1ccc(C(O)Cc2nc3ccccc3n2C)cc1 (configuration not stated) | -11.3 | – |
| Cc1nn(-c2ccccc2)c(Cl)c1/C=C/C(=O)c1ccc(O)cc1 | – | 12 µM (active) |
| O=C(Nc1ccc2c(c1)OCCO2)C1CCCC1 | – | 9.53 µM (active) |
| CCOC(=O)c1ccc(-c2ccc(/C=C(\C#N)C(=O)Nc3ccc(OCC)cc3)o2)cc1 | 1.93 | – |
| Cn1nc(-c2ccccc2)c(-c2ccccc2)c(C(=O)Nc2ccc(S(N)(=O)=O)cc2)c1=O | -7.51 | – |
| CO[C@H]1[C@@H]2C=CO[C@@H](O[C@H]3O[C@@H](CO)[C@H](O)[C@@H](O)[C@@H]3O)[C@@H]2[C@@]2(CO)O[C@@H]12 | 0.484 | – |
| O=S(=O)(c1ccc(Cl)cc1)c1nnn2c1nc(NC1CCCC1)c1sccc12 | -14.4 | – |
| Cc1cccc(C(CC(=O)NCC2(c3ccccc3)CCCC2)c2ccccc2)c1O (configuration not stated) | 1.15 | – |
| COc1cccc(NC(=O)N2C3CCCC2CC(NC(C)=O)C3)c1 (configuration not stated) | 0.0264 | – |
| CSc1ccccc1C(=O)OCC(=O)N1CCN(C(C)=O)CC1 | -2.52 | – |
| COc1ccc(S(=O)(=O)Nc2cc(C)on2)cc1NC(C)=O | 0.909 | – |
| Cc1ccc(C2=Nc3c(ccc4ccccc34)C(c3ccncc3)=NN2)cc1 | 3.9 | – |
| NS(=O)(=O)c1ccc(-c2ccc(/C=C3\SC(=O)NC3=O)o2)cc1 | – | 13.5 µM (active) |
| COc1ccc(C(=O)/C=C/c2ccc(-c3ccccc3)cc2)cc1CSCC(=O)O | 0.374 | – |
| NS(=O)(=O)c1cc(C(=O)OCC(=O)NNC(=O)c2ccccc2)ccc1Cl | 2.64 | – |
